# Measured values reported in PubChem BioAssay (NCI).
# This is part of a sample that, as a whole, favours compounds with a hit. Of some 83,000 tested, about 20% had one in any assay.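 Values shown are percent growth following 48 h exposure of cells in 96-well plates to a single concentration of compound; below 10 was considered active.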 Active and inactive are the calls of the source.
# System: T-47D breast
# Experiment: NCI-60 one-dose screen, 48 h (100 = growth as untreated, 0 = no growth, -100 = all killed)
# Settings: 10 µM unless noted
# Procedure: Growth inhibition of the T-47D human tumor cell line is measured as a screen for anti-cancer activity. Cells are grown in 96 well plates and exposed to the test compound for 48 hours. Compounds are tested at a single concentration, which is 10^-5 M for most compounds. The reported endpoint is percent growth (GI% or GIPRCNT), where numbers from 0 - 100% represent growth inhibition, and numbers from -100% - 0 represent cell death. For example, a value of 40 represents 60% growth inhibition. A value of 0 means no net growth occurred over the course of the experiment. A value of -40 indicates 40% of cells at the beginning of the experiment died by the end of the experiment. A value of -100 means all cells are dead at the end of the experiment.
# NCI-60 Human Tumor Cell Lines Screen was performed using the standard one-dose NCI protocol, which is described in more detail at https://dtp.cancer.gov/discovery_development/nci-60/default.htm.
# Compounds with GIPRCNT values below 10 were considered active. Activity score was based on GIPRCNT using the following formula: […]
# Score is 0 for GIPRCNT values of 100 or above, 50 for GIPRCNT values of 0, and 100 for GIPRCNT values of -100.
row,Structure (SMILES),growth
1,COc1ccc(-n2nc(C(=O)NCC(=O)O)nc2-c2ccccc2)cc1,104% (inactive)
2,c1ccc2c3c([nH]c2c1)C(c1ccc(C2NCCc4c2[nH]c2ccccc42)cc1)NCC3 (stereo not given),-59% (active)
3,CCOC(=O)c1sc(/N=C2\NC(=O)/C(=C/c3ccc(N4CCN(C)CC4)cc3)S2)nc1C,95.5% (inactive)
4,COc1cccc(NC(=O)Nc2ccc(Oc3ncnc4[nH]c(C)c(C)c34)cc2)c1,95.2% (inactive)
5,NC(N)=NC(N)=Nc1cc2ccccc2c2ccccc12,30.2% (inactive)
6,COc1ccccc1Nc1nnc(-c2ccc(Cl)cc2)o1,32.4% (inactive)
7,CNCc1cccc2c1OCCOCCOCCN(CCN1CCOCC1)S(=O)(=O)c1ccc(cc1)-c1cnc(N)c(n1)C(=O)N2,101% (inactive)
8,O=C1C(Cl)=C(NCCCN(CCCNC2=C(Cl)C(=O)c3ccccc3C2=O)C2=C(Cl)C(=O)c3ccccc3C2=O)C(=O)c2ccccc21,51.8% (inactive)
9,Cc1cccc(NC(=O)c2sc3nc4c(cc3c2N)CN(Cc2ccccc2)CC4)c1C,53% (inactive)
10,CN1CCN(/C=C2\CC(C(=O)NCc3ccc(Cl)cc3Cl)NC2=O)CC1 (stereo not given),113% (inactive)
11,CCOC(=O)/C=C1\SC(=Nc2ccc(C#N)cc2)N(CCN2C(=O)/C(=C/C(=O)OCC)SC2=Nc2ccc(C#N)cc2)C1=O,21.1% (inactive)
12,COC1=CC2C=C(C3N(c4ccccc4)NC(=O)[C@@H]4CCCN34)C(=O)NC2C=C1 (stereo not given in full),99% (inactive)
13,CCOc1ccc(C2N(c3cc(OC)c(OC)c(OC)c3)C(=O)C2(F)F)cc1 (stereo not given),70% (inactive)
14,COc1ccc(C(=S)c2cc(OC)c(OC)c(OC)c2)cc1OC(=O)CCl,62.6% (inactive)
15,O=C(NC[C@H](O)CN1CCc2ccccc2C1)c1cc(NC2COC2)ncn1,83.4% (inactive)
16,O=Cc1[nH]c(Sc2ccccc2)c2ccccc12,44.1% (inactive)
17,C=CCn1c(SCC(=O)Nc2ccc(C(=O)/C=C/c3cc(OC)c(OC)c(OC)c3)cc2)nnc1-c1ccc(Cl)cc1,18.1% (inactive)
18,O=C1CCc2ccccc2N1,109% (inactive)
19,N#Cc1c(-c2ccc(F)cc2)c(C#N)c2c(C#N)c(N)nn2c1N,66.4% (inactive)
20,CCCCCCC/C=C/[C@H]1O[C@]23C(=O)C[C@@]4(C[C@@H](OC5OC(CO)C(O)C(O)C5O)C[C@@H]4[C@H]2C=C1C)OC3=O (stereo not given in full),25.2% (inactive)

row,Structure (SMILES),growth
1,O=C(Nc1cc(=O)[nH]c(=O)[nH]1)C(Cl)Cl,91.4% (inactive)
2,COc1cc(C(=O)N2CCN(c3ccccc3OC)CC2)c(NC(=O)c2cnccn2)cc1OCc1ccccc1,66.8% (inactive)
3,CC(=O)Oc1c2c(nc3c1c1ccccc1n3Cc1ccccc1)-c1ccccc1C2,56.7% (inactive)
4,COc1ccc(/C=C/C(=O)Nc2ncnc3nc[nH]c23)cc1,91.2% (inactive)
5,Nc1cccc(C(=O)Nc2ccc3c(O)c(N=Nc4ccc(N=Nc5ccc(S(=O)(=O)O)cc5)cc4)c(S(=O)(=O)O)cc3c2)c1,83.8% (inactive)
6,COc1cccc(NC(=O)Nc2ccc(Nc3ncnc4[nH]c(C)c(C)c34)cc2)c1,89.8% (inactive)
7,Nc1c(C(=O)Nc2ccccn2)sc2nc3c(cc12)C(=O)CCC3,33.1% (inactive)
8,CC(=O)Nc1nc2c(c(N)c1C#N)C(c1cccc(Cl)c1)C1=C(CCCC1=O)N2c1sc2c(c1C#N)CCCC2 (stereo not given),36.7% (inactive)
9,COC(=O)c1oc2c(C(=O)/C=C/c3ccc(OC)cc3)c(OCCCN3CCCCC3)ccc2c1C,38.5% (inactive)
10,CCN(CC)c1ccc2c(c1)Oc1nc(N)c(C#N)c(N)c1C2Sc1ccc(OC)cc1 (stereo not given),51.8% (inactive)
11,Cc1c(Br)cccc1NC(=O)c1sc2nc3c(cc2c1N)CN(Cc1ccccc1)CC3,43% (inactive)
12,CCCNc1nc(C)[nH]c(=O)c1S,98.6% (inactive)
13,[2H]c1nc(Nc2ncc3cc(C(=O)N(C)C)n(C4CCCC4)c3n2)c([2H])c([2H])c1N1C([2H])([2H])C([2H])([2H])NC([2H])([2H])C1([2H])[2H],53.2% (inactive)
14,COc1ccc(C2CC(c3ccc(OC)cc3O)=NN2c2ccc(S(N)(=O)=O)cc2)cc1 (stereo not given),24.5% (inactive)
15,Nn1c(SCC(=O)Nc2ccc(Cl)cc2)nnc1-c1cc(F)c(Cl)cc1Cl,67.3% (inactive)
16,CC1(c2ccccc2Cl)NC(=O)NC1=O (stereo not given),79.3% (inactive)
17,C=C1C(=O)O[C@H]2[C@H]1CC/C(COC(=O)c1cccnc1N)=C\CC[C@@]1(C)O[C@@H]21,50.7% (inactive)
18,CCSc1ccc(C2C(Br)C(=O)N2c2cc(OC)c(OC)c(OC)c2)cc1 (stereo not given),67.4% (inactive)
19,N#CC(C#N)=C1NC(c2ccccc2)=C(c2ccccc2)C(c2ccccc2Cl)=C1C#N,102% (inactive)
20,COc1ccc(/C=C/C(=O)c2ccc(NC(=O)CSc3nnc(-c4ccc(OC)c(OC)c4)n3-c3ccccc3)cc2)cc1,36.2% (inactive)
